{"source": "PubChem BioAssay", "key": {"[1]": {"assay": "rapamycin-like changes in RPL19A-GFP expression – cell-based, S. cerevisiae, multiplex flow cytometry, primary screen (AID 1862; in the data active = percent of DMSO control GFP below about 86%;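 also: lower values mimic rapamycin by blocking the RPL19A rise seen in DMSO cells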)", "conditions": "S. cerevisiae RPL19A-GFP strain, flow cytometry fluorescence, 3 h; at 10 µM; stronger effect = lower value"}, "[2]": {"assay": "TOR pathway GLN3 branch reporter MEP2-GFP changes – S. cerevisiae, multiplex flow cytometry, primary screen (AID 1867;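 active = GFP response, as percent of the DMSO control, above the screen-wide mean plus 3 SD, about 139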;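 also: median GFP channel fluorescence of barcode-gated MEP2-GFP cells measured by flow cytometry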)", "conditions": "S. cerevisiae MEP2-GFP strain, 3 h, at 10 µM, stronger effect = higher value"}, "[3]": {"assay": "TOR pathway RTG branch CIT2 reporter changes – S. cerevisiae, GFP fusion, multiplex flow cytometry, primary screen (AID 1870;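 active = percent response above a set limit, the screen-wide mean plus 3 SD, cut at about 130% in these data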;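 also: barcoded CIT2-GFP strain pooled with four other GFP strains with rapamycin as positive control; median GFP fluorescence per well over plate mean of DMSO wells so 100% = DMSO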)", "conditions": "S. cerevisiae CIT2-GFP expression, 3 h, at 10 µM, stronger effect = higher value"}, "[4]": {"assay": "TOR pathway LAP4-GFP level changes – S. cerevisiae, multiplex flow cytometry, primary screen (AID 1873;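 active = GFP signal, as percent of the solvent control, above the screen mean plus 3 SD, about 149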)", "conditions": "S. cerevisiae LAP4-GFP expression, 3 h, at 10 µM, stronger effect = higher value"}, "[5]": {"assay": "yeast AGP1-GFP level changes, GLN3 branch – cell-based, multiplex flow cytometry, S. cerevisiae, primary screen (AID 1887;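 active = GFP signal above the screen-wide mean plus 3 SD, that is over about 124.5% of the solvent control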;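 also: AGP1-GFP fusion strain of S. cerevisiae within a five-strain barcoded multiplex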)", "conditions": "3 h, at 10 µM, stronger effect = higher value"}, "[6]": {"assay": "reduced mouse 2C T cell binding to pMHC/ICAM-1 vesicles – MLPCN validation set, flow cytometry, LFA-1/ICAM-1 modulator project, pilot screen (AID 2523;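 active = response below a set limit, under 55% cells CD8-positive and vesicle-bound, and CD8 cells' 90th-percentile brightness under 279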;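 as to vesicle binding response: mean PE anti-B7-1 fluorescence of CD8+ cells relative to row control; 100% = QL9-loaded vesicles with DMSO vehicle in the same plate row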)", "conditions": "2C mouse CD8+ T cells, at 7 µM, stronger effect = lower value; double positive events: measured here: CD8+/vesicle+ event percentage"}, "[7]": {"molecular_target": "Integrin beta-1 (Homo sapiens) + Integrin alpha-4 (Homo sapiens) (UniProt P13612+P05556)", "assay": "alpha4beta1 integrin LIBS antibody binding reduction – U937 cells, HUTS-21 mAb, flow cytometry, validation set, VLA-4 allosteric modulator project, pilot screen (AID 2674;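 active = inhibition above 50%, about 3 SD of the validation set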;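 also: antibody binding induced by the VLA-4 ligand LDV present at three times its Kd; 0% = LDV ligand with antibody and no compound and 100% = antibody without LDV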)", "conditions": "HUTS-21 LIBS mAb binding, at 6.7 µM, stronger effect = higher value"}, "[8]": {"assay": "calorie-restriction mimetic ROS inhibitors, yeast – validation compound set, pilot screen (AID 2706;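 active = superoxide response below 65% of plate, a cut near 3 SD across the whole screen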;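 also: yeast exposed to compound for one week at 30 degrees C before staining; 100% = mean of all compound wells on the same plate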)", "conditions": "S. cerevisiae aging, superoxide DHE fluorescence; at 10 µM; stronger effect = lower value"}, "[9]": {"molecular_target": "Beta-adrenergic receptor kinase 1 (Homo sapiens) (UniProt P25098)", "sequence (P25098 whole entry, looked up)": "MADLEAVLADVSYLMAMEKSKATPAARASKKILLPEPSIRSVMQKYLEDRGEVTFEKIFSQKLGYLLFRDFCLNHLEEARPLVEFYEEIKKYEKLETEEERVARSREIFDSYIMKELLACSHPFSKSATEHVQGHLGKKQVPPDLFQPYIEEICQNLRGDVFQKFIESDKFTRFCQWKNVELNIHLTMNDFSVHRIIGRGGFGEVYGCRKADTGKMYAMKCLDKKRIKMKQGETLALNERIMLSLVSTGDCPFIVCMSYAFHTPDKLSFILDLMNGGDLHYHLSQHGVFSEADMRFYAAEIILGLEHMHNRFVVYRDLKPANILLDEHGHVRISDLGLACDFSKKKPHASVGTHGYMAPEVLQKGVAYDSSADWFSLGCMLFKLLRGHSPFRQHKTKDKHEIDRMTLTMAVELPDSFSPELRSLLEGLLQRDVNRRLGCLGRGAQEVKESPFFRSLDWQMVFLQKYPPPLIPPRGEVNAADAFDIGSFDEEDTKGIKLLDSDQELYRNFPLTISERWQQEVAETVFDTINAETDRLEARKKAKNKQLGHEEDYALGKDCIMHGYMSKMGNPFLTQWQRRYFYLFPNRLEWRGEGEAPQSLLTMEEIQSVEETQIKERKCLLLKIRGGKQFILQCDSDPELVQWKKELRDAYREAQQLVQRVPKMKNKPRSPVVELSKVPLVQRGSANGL", "assay": "GRK2 binders displacing RNA aptamer, biochemical, validation, human GRK2, bead flow cytometry (AID 488806;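 active = aptamer binding inhibition above 30%, about 3 SD of noise from non-fluorescent compounds; inactive = inhibition at or below 30%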)", "conditions": "bead-bound GRK2, FAM-aptamer displacement, at 10 µM, stronger effect = higher value"}, "[10]": {"molecular_target": "Beta-2 adrenergic receptor (Homo sapiens) (UniProt P07550)", "sequence (P07550 whole entry, looked up)": "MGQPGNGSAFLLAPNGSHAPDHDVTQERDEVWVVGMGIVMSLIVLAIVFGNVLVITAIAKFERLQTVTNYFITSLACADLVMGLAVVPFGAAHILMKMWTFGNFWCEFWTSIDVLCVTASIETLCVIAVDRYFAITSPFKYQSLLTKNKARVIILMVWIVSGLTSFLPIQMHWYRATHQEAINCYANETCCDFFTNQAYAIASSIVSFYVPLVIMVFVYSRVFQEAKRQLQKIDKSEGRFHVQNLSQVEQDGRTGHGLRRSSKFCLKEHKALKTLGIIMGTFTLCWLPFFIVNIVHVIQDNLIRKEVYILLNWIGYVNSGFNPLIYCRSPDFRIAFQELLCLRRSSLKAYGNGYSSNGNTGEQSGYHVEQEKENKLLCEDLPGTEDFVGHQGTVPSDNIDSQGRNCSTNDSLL", "assay": "agonist-induced loss of surface beta2AR – cell-based, FAP fluorogen, flow cytometry, validation set, pilot screen (AID 504459;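 active = percent response above 42, roughly 3 SD of non-fluorescent test compounds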)", "conditions": "Am2.2-beta2AR cells, at 10 µM, stronger effect = higher value"}, "[11]": {"molecular_target": "AP-2 complex subunit beta (Homo sapiens) (UniProt P63010)", "sequence (P63010 whole entry, looked up, one chain of several)": "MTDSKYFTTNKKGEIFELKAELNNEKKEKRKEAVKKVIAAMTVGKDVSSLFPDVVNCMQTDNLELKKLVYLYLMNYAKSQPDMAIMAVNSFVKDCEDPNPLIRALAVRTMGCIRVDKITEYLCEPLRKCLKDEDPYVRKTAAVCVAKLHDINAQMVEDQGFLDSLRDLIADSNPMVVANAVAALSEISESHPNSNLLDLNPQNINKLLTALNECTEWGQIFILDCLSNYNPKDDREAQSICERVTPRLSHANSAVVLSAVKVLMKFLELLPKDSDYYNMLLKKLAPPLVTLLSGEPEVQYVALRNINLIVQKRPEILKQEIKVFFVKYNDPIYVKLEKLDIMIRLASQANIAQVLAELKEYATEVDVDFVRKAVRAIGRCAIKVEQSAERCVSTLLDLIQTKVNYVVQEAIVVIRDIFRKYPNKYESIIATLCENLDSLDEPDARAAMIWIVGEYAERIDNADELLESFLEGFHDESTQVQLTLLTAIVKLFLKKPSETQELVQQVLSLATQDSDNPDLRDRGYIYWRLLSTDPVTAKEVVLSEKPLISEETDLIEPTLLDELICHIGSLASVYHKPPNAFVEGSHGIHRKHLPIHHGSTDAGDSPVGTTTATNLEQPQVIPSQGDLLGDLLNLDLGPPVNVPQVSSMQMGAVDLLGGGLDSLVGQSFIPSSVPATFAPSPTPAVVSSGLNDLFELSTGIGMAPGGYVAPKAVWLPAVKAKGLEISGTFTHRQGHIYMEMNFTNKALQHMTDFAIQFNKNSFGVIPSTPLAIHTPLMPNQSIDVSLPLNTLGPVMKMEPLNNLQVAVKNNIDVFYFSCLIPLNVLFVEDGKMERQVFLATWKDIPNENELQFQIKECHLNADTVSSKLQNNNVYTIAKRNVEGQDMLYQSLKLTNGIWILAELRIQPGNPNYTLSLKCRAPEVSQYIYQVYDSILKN", "assay": "beta-arrestin/AP2 interaction blockers – biochemical, validation set, GST-AP2 beads, flow cytometry, pilot screen (AID 504541;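 active = inhibition above 54%, about 3 SD of non-fluorescent compounds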;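 also: AP2 carries R879A mutation and is captured from E. coli lysate; 0% = DMSO wells and 100% = excess unlabeled arrestin peptide control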)", "conditions": "FITC arrestin peptide, at 10 µM, stronger effect = higher value"}, "[12]": {"assay": "cytosolic pH regulators acting via V-ATPase – S. cerevisiae, pHLuorin, HTS validation (AID 504600; in the data active = response above about 15%)", "conditions": "V-ATPase proton transport, at 10 µM, stronger effect = higher value"}, "[13]": {"test_system": "anti-desmoglein-3 scFv antibody binding to human DSG3", "assay": "blockers of pathogenic pemphigus antibody–desmoglein-3 binding – biochemical, validation compound set, bead-based, flow cytometry, pilot screen (AID 588368;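 active = binding below the plate cutoff, the plate median minus 3 SD, with a reading above zero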)", "conditions": "Protein G beads, DSG3-Fc, scFv-GFP binding, at 10 µM, stronger effect = lower value"}, "[14]": {"test_system": "Botulinum neurotoxin type F light chain protease (Clostridium botulinum)", "assay": "Clostridium botulinum type F light chain protease inhibitors, microsphere substrate cleavage, validation (AID 588459)", "conditions": "multiplex microsphere protease substrate cleavage assay, flow cytometry; at 10 µM; stronger effect = higher value"}, "[15]": {"molecular_target": "Botulinum neurotoxin type A (Clostridium botulinum) (UniProt P0DPI0)", "sequence (P0DPI0 whole entry, looked up)": "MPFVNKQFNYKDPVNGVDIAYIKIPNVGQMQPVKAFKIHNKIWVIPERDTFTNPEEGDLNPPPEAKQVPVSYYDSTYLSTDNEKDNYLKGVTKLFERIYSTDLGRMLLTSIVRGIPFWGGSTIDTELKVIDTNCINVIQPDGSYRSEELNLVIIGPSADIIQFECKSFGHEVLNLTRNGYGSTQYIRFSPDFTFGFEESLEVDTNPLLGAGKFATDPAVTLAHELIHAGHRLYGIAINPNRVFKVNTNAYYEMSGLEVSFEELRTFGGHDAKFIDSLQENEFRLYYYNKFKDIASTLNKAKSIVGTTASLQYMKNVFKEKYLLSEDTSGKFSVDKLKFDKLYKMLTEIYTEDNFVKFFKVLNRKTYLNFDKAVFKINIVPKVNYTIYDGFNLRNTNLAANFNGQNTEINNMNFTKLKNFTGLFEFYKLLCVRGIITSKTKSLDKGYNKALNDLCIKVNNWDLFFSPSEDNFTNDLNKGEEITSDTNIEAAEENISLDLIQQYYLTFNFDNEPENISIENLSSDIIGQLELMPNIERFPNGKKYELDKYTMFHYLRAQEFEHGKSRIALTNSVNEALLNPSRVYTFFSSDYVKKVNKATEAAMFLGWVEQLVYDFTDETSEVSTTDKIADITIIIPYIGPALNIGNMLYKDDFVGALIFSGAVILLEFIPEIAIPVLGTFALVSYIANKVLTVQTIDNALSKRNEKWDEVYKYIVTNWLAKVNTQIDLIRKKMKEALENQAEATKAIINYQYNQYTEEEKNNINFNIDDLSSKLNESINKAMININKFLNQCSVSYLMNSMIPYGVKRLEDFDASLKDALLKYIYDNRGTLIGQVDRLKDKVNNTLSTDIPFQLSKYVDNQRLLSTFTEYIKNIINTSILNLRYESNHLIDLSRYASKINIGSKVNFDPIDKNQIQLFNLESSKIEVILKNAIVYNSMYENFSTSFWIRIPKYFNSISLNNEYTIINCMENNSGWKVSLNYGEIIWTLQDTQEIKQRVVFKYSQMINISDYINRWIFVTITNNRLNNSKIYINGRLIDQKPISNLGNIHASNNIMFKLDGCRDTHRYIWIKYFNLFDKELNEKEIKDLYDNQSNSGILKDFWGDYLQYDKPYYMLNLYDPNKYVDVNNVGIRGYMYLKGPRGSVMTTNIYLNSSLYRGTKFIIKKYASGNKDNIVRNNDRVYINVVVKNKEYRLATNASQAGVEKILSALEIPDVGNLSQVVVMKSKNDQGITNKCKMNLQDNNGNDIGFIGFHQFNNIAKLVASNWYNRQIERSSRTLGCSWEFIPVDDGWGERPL", "assay": "BoNT/A light chain protease inhibitors, biochemical, multiplex microsphere flow cytometry, validation set (AID 588460)", "conditions": "at 10 µM, stronger effect = higher value"}, "[16]": {"molecular_target": "Lethal factor (Bacillus anthracis) (UniProt P15917)", "sequence (P15917 whole entry, looked up)": "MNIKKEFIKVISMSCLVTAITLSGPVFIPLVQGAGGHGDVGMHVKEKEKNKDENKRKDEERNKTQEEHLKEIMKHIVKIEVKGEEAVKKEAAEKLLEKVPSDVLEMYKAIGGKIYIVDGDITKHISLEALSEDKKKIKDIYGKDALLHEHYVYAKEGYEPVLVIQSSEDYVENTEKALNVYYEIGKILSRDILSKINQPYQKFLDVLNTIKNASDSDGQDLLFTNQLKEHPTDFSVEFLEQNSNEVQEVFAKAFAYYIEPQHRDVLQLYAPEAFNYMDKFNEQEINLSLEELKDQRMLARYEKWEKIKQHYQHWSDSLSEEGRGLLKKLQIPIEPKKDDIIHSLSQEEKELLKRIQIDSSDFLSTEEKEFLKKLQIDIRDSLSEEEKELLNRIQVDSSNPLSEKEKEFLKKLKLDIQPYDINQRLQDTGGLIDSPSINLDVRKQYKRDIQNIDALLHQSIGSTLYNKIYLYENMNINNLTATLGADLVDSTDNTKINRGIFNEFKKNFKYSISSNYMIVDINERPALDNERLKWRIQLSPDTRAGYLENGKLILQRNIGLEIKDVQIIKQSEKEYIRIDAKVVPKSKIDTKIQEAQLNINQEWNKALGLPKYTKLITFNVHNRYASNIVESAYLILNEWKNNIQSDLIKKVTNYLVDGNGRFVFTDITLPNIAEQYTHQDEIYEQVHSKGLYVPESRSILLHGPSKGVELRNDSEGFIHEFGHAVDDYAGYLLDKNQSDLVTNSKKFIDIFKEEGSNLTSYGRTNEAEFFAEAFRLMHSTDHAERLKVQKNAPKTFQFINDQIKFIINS", "assay": "Bacillus anthracis lethal factor inhibition, microsphere flow cytometry protease assay, validation at 10 µM (AID 588461)", "conditions": "multiplex microsphere protease cleavage assay, stronger effect = higher value"}, "[17]": {"assay": "Nile Red efflux blockade in pump-expressing yeast – validation compound set, multiplex, phenotypic, pilot screen (AID 588506;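 active = efflux inhibition above 0.42, the validation set average plus 4 SD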;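 also: Nile Red retained in cells so higher fluorescence means more efflux inhibition; 0 = negative control wells and 1 = enniatin B 25 µM full block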)", "conditions": "S. cerevisiae pump-expressing triplex, Nile Red efflux flow cytometry; at 10 µM; stronger effect = higher value"}, "[18]": {"molecular_target": "ATP-binding cassette sub-family B member 6 (Homo sapiens) (UniProt Q9NP58)", "sequence (Q9NP58 whole entry, looked up)": "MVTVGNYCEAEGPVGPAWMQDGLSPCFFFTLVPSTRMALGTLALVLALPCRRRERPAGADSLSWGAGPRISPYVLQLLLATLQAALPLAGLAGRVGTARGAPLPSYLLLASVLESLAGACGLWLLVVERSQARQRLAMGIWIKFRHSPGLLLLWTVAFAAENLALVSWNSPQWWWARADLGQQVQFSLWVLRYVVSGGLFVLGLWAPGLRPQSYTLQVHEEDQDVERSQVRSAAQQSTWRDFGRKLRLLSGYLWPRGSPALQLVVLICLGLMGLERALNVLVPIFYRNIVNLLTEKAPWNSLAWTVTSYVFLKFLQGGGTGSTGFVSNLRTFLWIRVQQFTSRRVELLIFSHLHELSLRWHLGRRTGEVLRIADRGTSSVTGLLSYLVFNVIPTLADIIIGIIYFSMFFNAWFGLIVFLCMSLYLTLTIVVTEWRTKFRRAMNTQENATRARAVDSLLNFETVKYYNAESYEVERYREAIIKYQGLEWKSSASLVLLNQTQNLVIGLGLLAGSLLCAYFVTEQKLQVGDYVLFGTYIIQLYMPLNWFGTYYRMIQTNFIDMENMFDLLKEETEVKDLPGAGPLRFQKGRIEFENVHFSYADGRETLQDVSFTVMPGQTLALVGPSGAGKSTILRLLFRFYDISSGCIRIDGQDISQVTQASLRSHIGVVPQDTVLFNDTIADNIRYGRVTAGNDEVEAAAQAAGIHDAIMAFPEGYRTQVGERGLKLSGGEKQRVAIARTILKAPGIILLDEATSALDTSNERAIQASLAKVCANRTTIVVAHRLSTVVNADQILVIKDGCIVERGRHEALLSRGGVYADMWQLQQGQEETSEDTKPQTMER", "assay": "blockers of ABCB6-driven porphyrin uptake – K562-ABCB6 cells, flow cytometry, validation set, pilot screen (AID 588550;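 active = inhibition above the screen-wide mean plus 3 SD, about 51%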;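 also: 0% = DMSO wells and 100% = benzethonium chloride 70 µM positive control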)", "conditions": "K562-ABCB6 porphyrin accumulation, 1 h, at 10 µM, stronger effect = higher value"}, "[19]": {"assay": "AML differentiation inducers, ER-HoxA9 marrow cells – cell-based, GFP/MAC1 double positive, flow cytometry, validation set, primary screen (AID 588685;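 active = differentiation response of at least 50%, scaled between solvent and reference control, from cells with both markers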;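 also: compound exposure lasts four days before antibody staining and flow analysis; 0% = DMSO wells and 100% = 5 µM fulvestrant positive control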)", "conditions": "stronger effect = higher value"}}, "note": "Records with an inconclusive call do not appear. The source made the active and inactive calls. Unless noted, no rule for the calls is given here."}
{"smiles": "CCn1ccnc1CN1CCCC(C(=O)c2cc(F)ccc2OC)C1", "note": "(stereo not given)", "values": [{"measurement": "percent of DMSO control GFP", "setting": "[1]", "result": "100% (inactive)"}, {"measurement": "GFP response vs DMSO", "setting": "[2]", "result": "93% (inactive)"}, {"measurement": "percent response of DMSO control", "setting": "[3]", "result": "96.7% (inactive)"}, {"measurement": "GFP response vs DMSO", "setting": "[4]", "result": "99.9% (inactive)"}, {"measurement": "GFP response, % of DMSO", "setting": "[5]", "result": "102% (inactive)"}, {"measurement": "double positive events", "setting": "[6]", "result": 61.5, "unit": "%"}, {"measurement": "vesicle binding response", "setting": "[6]", "result": "125% (inactive)"}, {"measurement": "inhibition", "setting": "[7]", "result": "-3.16% (inactive)"}, {"measurement": "superoxide response (% of plate)", "setting": "[8]", "result": "96.9% (inactive)"}, {"measurement": "aptamer binding inhibition", "setting": "[9]", "result": "2% (inactive)"}, {"measurement": "response", "setting": "[10]", "result": "-6.87% (inactive)"}, {"measurement": "inhibition", "setting": "[11]", "result": "18.6% (inactive)"}, {"measurement": "response", "setting": "[12]", "result": "1.54% (inactive)"}, {"measurement": "binding (% of control)", "setting": "[13]", "result": "98.4% (inactive)"}, {"measurement": "inhibition", "setting": "[14]", "result": "0.8% (inactive)"}, {"measurement": "inhibition", "setting": "[15]", "result": "-1.2% (inactive)"}, {"measurement": "inhibition", "setting": "[16]", "result": "-1.6% (inactive)"}, {"measurement": "efflux inhibition (fraction of control)", "setting": "[17]", "result": "-0.21 (inactive)"}, {"measurement": "inhibition", "setting": "[18]", "result": "3% (inactive)"}, {"measurement": "differentiation response", "setting": "[19]", "result": "-8.8% (inactive)"}]}
{"smiles": "C[C@@]1(CO)[C@H](O)CC[C@@]2(C)[C@H]1CC[C@H]1C[C@@H]3C[C@@]12CC[C@]3(O)CO", "values": [{"measurement": "percent of DMSO control GFP", "setting": "[1]", "result": "105% (inactive)"}, {"measurement": "GFP response vs DMSO", "setting": "[2]", "result": "106% (inactive)"}, {"measurement": "percent response of DMSO control", "setting": "[3]", "result": "102% (inactive)"}, {"measurement": "GFP response vs DMSO", "setting": "[4]", "result": "103% (inactive)"}, {"measurement": "GFP response, % of DMSO", "setting": "[5]", "result": "99.3% (inactive)"}, {"measurement": "double positive events", "setting": "[6]", "result": 62.9, "unit": "%"}, {"measurement": "vesicle binding response", "setting": "[6]", "result": "225% (inactive)"}, {"measurement": "inhibition", "setting": "[7]", "result": "17.7% (inactive)"}, {"measurement": "superoxide response (% of plate)", "setting": "[8]", "result": "102% (inactive)"}, {"measurement": "aptamer binding inhibition", "setting": "[9]", "result": "0% (inactive)"}, {"measurement": "response", "setting": "[10]", "result": "0.18% (inactive)"}, {"measurement": "inhibition", "setting": "[11]", "result": "54.5% (active)"}, {"measurement": "response", "setting": "[12]", "result": "3.03% (inactive)"}, {"measurement": "binding (% of control)", "setting": "[13]", "result": "100% (inactive)"}, {"measurement": "inhibition", "setting": "[14]", "result": "4.1% (inactive)"}, {"measurement": "inhibition", "setting": "[15]", "result": "1% (inactive)"}, {"measurement": "inhibition", "setting": "[16]", "result": "-0.5% (inactive)"}, {"measurement": "efflux inhibition (fraction of control)", "setting": "[17]", "result": "-0.04 (inactive)"}, {"measurement": "inhibition", "setting": "[18]", "result": "6% (inactive)"}, {"measurement": "differentiation response", "setting": "[19]", "result": "-1.65% (inactive)"}]}
{"smiles": "CCn1c(O)c(C(=O)CC2NCCc3ccccc32)c(=O)n(CC)c1=S", "note": "(stereo not given)", "values": [{"measurement": "percent of DMSO control GFP", "setting": "[1]", "result": "95.2% (inactive)"}, {"measurement": "GFP response vs DMSO", "setting": "[2]", "result": "118% (inactive)"}, {"measurement": "percent response of DMSO control", "setting": "[3]", "result": "97.7% (inactive)"}, {"measurement": "GFP response vs DMSO", "setting": "[4]", "result": "132% (inactive)"}, {"measurement": "GFP response, % of DMSO", "setting": "[5]", "result": "101% (inactive)"}, {"measurement": "double positive events", "setting": "[6]", "result": 55.8, "unit": "%"}, {"measurement": "vesicle binding response", "setting": "[6]", "result": "186% (inactive)"}, {"measurement": "inhibition", "setting": "[7]", "result": "-7.25% (inactive)"}, {"measurement": "superoxide response (% of plate)", "setting": "[8]", "result": "113% (inactive)"}, {"measurement": "aptamer binding inhibition", "setting": "[9]", "result": "1% (inactive)"}, {"measurement": "response", "setting": "[10]", "result": "20.4% (inactive)"}, {"measurement": "inhibition", "setting": "[11]", "result": "5.21% (inactive)"}, {"measurement": "response", "setting": "[12]", "result": "1.26% (inactive)"}, {"measurement": "binding (% of control)", "setting": "[13]", "result": "102% (inactive)"}, {"measurement": "inhibition", "setting": "[14]", "result": "2.4% (inactive)"}, {"measurement": "inhibition", "setting": "[15]", "result": "1.1% (inactive)"}, {"measurement": "inhibition", "setting": "[16]", "result": "-11.5% (inactive)"}, {"measurement": "efflux inhibition (fraction of control)", "setting": "[17]", "result": "-0.03 (inactive)"}, {"measurement": "inhibition", "setting": "[18]", "result": "-11% (inactive)"}, {"measurement": "differentiation response", "setting": "[19]", "result": "-15.2% (inactive)"}]}
